Read-out in assay [1]: Interleukin-8 (IL8), CXCL8 (gene 3576)
The assay can be described thus: BSK_CASM3C_IL8: BioMAP Diversity Plus: CASM3C Assay for Interleukin-8 (IL8) Biomarker Activity (AID 2283042).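 Further: IL-8 protein level quantified by ELISA.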 The settings on record: primary human coronary artery smooth muscle cells; actives raise or lower the signal.

Read-out in assay [2]: Human Leukocyte Antigen - DR isotype (HLADR), HLA-DRA (gene 3122)
The assay can be described thus: BSK_CASM3C_HLADR: BioMAP Diversity Plus: CASM3C Assay for Human Leukocyte Antigen - DR isotype (HLADR) Biomarker Activity (AID 2283043).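 Further: cell-surface HLA-DR protein level quantified by ELISA.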 The settings on record: primary human coronary artery smooth muscle cells; actives raise or lower the signal.

Read-out in assay [3]: Macrophage colony-stimulating factor (MCSF), CSF1 (gene 1435)
The assay can be described thus: BSK_CASM3C_MCSF: BioMAP Diversity Plus: CASM3C Assay for Macrophage colony-stimulating factor (MCSF) Biomarker Activity (AID 2283044).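 Further: M-CSF protein amount quantified by ELISA after 24 h exposure.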 The conditions noted are these: primary human coronary artery smooth muscle cells; actives raise or lower the signal.

Read-out in assay [4]: Low-density lipoprotein receptor (LDLR), LDLR (gene 3949)
The assay can be described thus: BSK_CASM3C_LDLR: BioMAP Diversity Plus: CASM3C Assay for Low-density lipoprotein receptor (LDLR) Biomarker Activity (AID 2283045).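 Further: LDLR protein level on the cell surface quantified by ELISA.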 The settings on record: primary human coronary artery smooth muscle cells; actives raise or lower the signal.

Read-out in assay [5]: Monocyte Chemoattractant Protein-1 (MCP1), CCL2 (gene 6347)
The assay can be described thus: BSK_CASM3C_MCP1: BioMAP Diversity Plus: CASM3C Assay for Monocyte Chemoattractant Protein-1 (MCP1) Biomarker Activity (AID 2283046).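 Further: MCP-1 level quantified by ELISA 24 h after dosing.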 The settings on record: primary human coronary artery smooth muscle cells; actives raise or lower the signal.

The nature of assay [6]: BSK_CASM3C_Proliferation: Cell Proliferation Assessment in the BioMAP Diversity Plus: CASM3C Assay (AID 2283047).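 Further: sulforhodamine B total protein stain as relative cell number at 560 nm; sub-confluent cells exposed 48 h before staining; fitted both ways against DMSO so gain or loss of cell number.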 The settings on record: primary human coronary artery smooth muscle cells.
Read-out in assay [7]: Monokine induced gamma interferon (MIG), CXCL9 (gene 4283)
The assay can be described thus: BSK_CASM3C_MIG: BioMAP Diversity Plus: CASM3C Assay for Monokine induced gamma interferon (MIG) Biomarker Activity (AID 2283048).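 Further: MIG protein level measured by ELISA.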 The conditions noted are these: primary human coronary artery smooth muscle cells; actives raise or lower the signal.

Read-out in assay [8]: serum amyloid A (SAA), SAA1 (gene 6288)
The assay can be described thus: BSK_CASM3C_SAA: BioMAP Diversity Plus: CASM3C Assay for serum amyloid A (SAA) Biomarker Activity (AID 2283049).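 Further: SAA protein level quantified by ELISA.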 The settings on record: primary human coronary artery smooth muscle cells; actives raise or lower the signal.

Assay [9] is described as follows: BSK_CASM3C_SRB: Viability Assessment in the BioMAP Diversity Plus: CASM3C Assay (AID 2283050).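 Further: total protein by SRB staining as cytotoxicity measure in parallel cultures; cells exposed to compound for 24 h.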 The conditions noted are these: primary human coronary artery smooth muscle cells.
Read-out in assay [10]: Thrombomodulin, THBD (gene 7056)
The assay can be described thus: BSK_CASM3C_Thrombomodulin: BioMAP Diversity Plus: CASM3C Assay for Thrombomodulin Biomarker Activity (AID 2283051).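 Further: thrombomodulin protein level measured by ELISA 24 h after dosing.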 The conditions noted are these: primary human coronary artery smooth muscle cells; actives raise or lower the signal.

Read-out in assay [11]: Tissue Factor, F3 (gene 2152)
The assay can be described thus: BSK_CASM3C_TissueFactor: BioMAP Diversity Plus: CASM3C Assay for Tissue Factor Biomarker Activity (AID 2283052).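 Further: cell surface tissue factor protein level read by ELISA.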 The settings on record: primary human coronary artery smooth muscle cells; actives raise or lower the signal.

Read-out in assay [12]: Urokinase-type plasminogen activator receptor (uPAR), PLAUR (gene 5329)
The assay can be described thus: BSK_CASM3C_uPAR: BioMAP Diversity Plus: CASM3C Assay for Urokinase-type plasminogen activator receptor (uPAR) Biomarker Activity (AID 2283054).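 Further: cell-surface uPAR protein level quantified by ELISA.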 The conditions noted are these: primary human coronary artery smooth muscle cells; actives raise or lower the signal.

Read-out in assay [13]: Vascular cell adhesion molecule 1 (VCAM1), VCAM1 (gene 7412)
The assay can be described thus: BSK_CASM3C_VCAM1: BioMAP Diversity Plus: CASM3C Assay for Vascular cell adhesion molecule 1 (VCAM1) Biomarker Activity (AID 2283055).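 Further: VCAM-1 protein level quantified by ELISA on the cells.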 The conditions noted are these: primary human coronary artery smooth muscle cells; actives raise or lower the signal.

Read-out in assay [14]: Collagen III, COL3A1 (gene 1281)
The assay can be described thus: BSK_hDFCGF_CollagenIII: BioMAP Diversity Plus: hDFCGF Assay for Collagen III Biomarker Activity (AID 2283056). The settings on record: primary human foreskin fibroblasts; actives raise or lower the signal. The procedure, abridged:
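ELISA read-out of collagen III from human skin fibroblast cultures sampled 24 h post-dosing. Values were derived by bidirectional fitting relative to the DMSO vehicle control.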

Read-out in assay [15]: Epidermal growth factor receptor (EGFR), EGFR (gene 1956)
The assay can be described thus: BSK_hDFCGF_EGFR: BioMAP Diversity Plus: hDFCGF Assay for Epidermal growth factor receptor (EGFR) Biomarker Activity (AID 2283057). The conditions noted are these: primary human foreskin fibroblasts; actives raise or lower the signal. The essentials: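 ELISA readout of EGFR on human dermal fibroblasts (primary foreskin cells), 24 h post-dosing; bidirectional curve fit vs DMSO baseline, gain or loss of signal scored.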

A short description of assay [16]: BSK_hDFCGF_Proliferation: Cell Proliferation Assessment in the BioMAP Diversity Plus: hDFCGF Assay (AID 2283059).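 Further: curves fitted for both rise and fall of signal versus DMSO baseline.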 The settings on record: primary human foreskin fibroblasts. The procedure, abridged:
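Primary human foreskin fibroblasts, sub-confluent; […]; 10% TCA fix, 0.1% SRB stain, A560 total protein. Gain/loss fitted bidirectionally vs DMSO control.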

Assay [17] is described as follows: BSK_hDFCGF_SRB: Viability Assessment in the BioMAP Diversity Plus: hDFCGF Assay (AID 2283061).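 Further: cells exposed to compound for 24 h before the read.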 The settings on record: primary human foreskin fibroblasts. The procedure, abridged:
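Readout is SRB absorbance at 560 nm, reflecting total protein in parallel cultures of human foreskin fibroblasts harvested 24 h after chemical dosing. Activity was fitted bidirectionally relative to DMSO.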

Read-out in assay [18]: Interleukin-8 (IL8), CXCL8 (gene 3576)
The assay can be described thus: BSK_hDFCGF_IL8: BioMAP Diversity Plus: hDFCGF Assay for Interleukin-8 (IL8) Biomarker Activity (AID 2283058). The settings on record: primary human foreskin fibroblasts; actives raise or lower the signal. The essentials:
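Cells used are human skin primary fibroblasts. Chemical is added, cultures run 24 h, then IL-8 is quantified by ELISA, and gain or loss versus DMSO control is fitted in both directions.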

Read-out in assay [19]: Macrophage colony-stimulating factor (MCSF), CSF1 (gene 1435)
The assay can be described thus: BSK_hDFCGF_MCSF: BioMAP Diversity Plus: hDFCGF Assay for Macrophage colony-stimulating factor (MCSF) Biomarker Activity (AID 2283060). The conditions noted are these: primary human foreskin fibroblasts; actives raise or lower the signal. The procedure, abridged: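 Primary human foreskin fibroblasts dosed with chemical; 24 h later, M-CSF quantified by ELISA; curves fitted in both directions vs DMSO negative control.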

The values that follow come from PubChem BioAssay (EPA / NIEHS).

The term AC50 denotes the concentration giving half of the maximal activity seen.

Calls of active or inactive are those of the source. How the source made its calls: active means hit-call score of the fitted dose curve at least 0.9, where 1 is the maximum; inactive means score below 0.9.

Turning to `CC[C@H](NC(=O)c1cc(F)ccc1NS(=O)(=O)c1cccc2cccnc12)c1ccccc1`, the result in [1], in [2], in assay [3], in assay [5], in assay [6] and in assay [7] was inactive. The result in assay [8], in assay [9], in assay [11], in [12], in assay [13] and in assay [15] was inactive. The outcome in assay [17] was inactive. For the same compound, the AC50 was 7.05 µM (active) in assay [4], 10.8 µM (active) in assay [10], 8.58 µM (active) in [14] and 21.5 µM (active) in assay [16].

Consider `O=C(O)Cc1cc(I)c(Oc2ccc(O)c(I)c2)c(I)c1`, for which the outcome in assay [1], in assay [2], in assay [3], in assay [4], in assay [5] and in assay [6] was inactive. The result in [7], in assay [8], in assay [9], in assay [10], in assay [11] and in assay [12] was inactive. In addition, the result in assay [13], in [15] and in assay [18] was inactive. In addition, the results for the AC50 in assay [14], in assay [16] and in assay [17] were 8.91 µM (active), 13.7 µM (active) and 20.2 µM (active), respectively.

`CC1=CC(=O)/C(=C(/C)O)C(=O)O1`: the outcome in [1], in [2], in [3], in assay [4], in assay [5] and in assay [6] was inactive. Moreover, the outcome in [7], in [8], in [9], in assay [10], in [11] and in [12] was inactive. For the same compound, the outcome in [13], in [14], in assay [15], in assay [19] and in [17] was inactive.

As for `Oc1ccc2ccccc2c1`, the outcome in assay [1], in [2], in assay [3], in assay [4], in assay [5] and in assay [6] was inactive. The outcome in assay [7], in assay [8], in assay [9], in assay [10], in assay [11] and in assay [12] was inactive. Further, the result in assay [13], in [14], in assay [15], in assay [16], in [19] and in [17] was inactive.

For `CC1(C)NC(=O)N(c2ccc([N+](=O)[O-])c(C(F)(F)F)c2)C1=O`, the result in [1], in [2], in assay [4], in assay [5], in [7] and in assay [8] was inactive. The outcome in assay [9], in assay [10], in assay [11], in assay [12], in assay [13] and in [14] was inactive. In addition, the result in assay [15], in assay [19] and in [17] was inactive. Besides, the AC50 in assay [3] and in assay [6] was 11.8 µM (active) throughout.

Take `CCOC(=O)O[C@H](C)OC(=O)c1ccc2c(c1)cc(C(=O)NC1CCN(C(C)C)CC1)n2Cc1cc(-c2ccc(Cl)s2)on1`: the AC50 in [1] is 8.81 µM (active); in assay [2], 5.85 µM (active); in [3] it was 5.13 µM (active); in [5], 7.49 µM (active); in assay [6], 2.41 µM (active); in assay [7], 9.34 µM (active). In addition, the AC50 in assay [8] is 6.05 µM (active); in assay [9], 6.15 µM (active); in [10], 9.19 µM (active); in assay [11], 7.43 µM (active); in assay [12], 6.27 µM (active); in [13], 10.3 µM (active). Moreover, the AC50 in [14] was 4.13 µM (active); in assay [15], 4.85 µM (active); in assay [16] it was 1.72 µM (active); in assay [19], 5.16 µM (active); in [17], 4.96 µM (active). Also, in [4], the result was inactive.
